HEK cytotox: cytotoxic compounds in HEK 293 cells; 6.6% of 94,000 active; HEK 293 viability, ATP luminescence (CellTiter-Glo), 48-72 h; Potency, µM (highest dose often 115 µM), without a hit: at the top dose activity change, negative = cytotoxicity, hits mostly inhibitors; AID 1345083; further: nearly all actives have a fitted effect of over 60% in size
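qHTS cytotoxicity; HEK 293, 250 cells/well; compound pinned; 48 or 72 hr, 37 degree Celsius, 5% CO2, 95% humidity; CellTiter-Glo, 10 min RT; luminescence (ATP).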
hNpr1 antagonist: antagonists of human natriuretic peptide receptor Npr1 | P16066 | AID 1347048 | Potency, µM (top dose mostly 46.3 µM), inactives show at the top dose activity change, negative = inhibition, actives largely listed as inhibitors | HEK293 hNpr1 GloSensor cGMP, ANP-stimulated luminescence | 1.6% of 76,000 active; calls by dose curve; further: nearly all actives have a fitted effect of over 60% in size
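HEK293 cells stably expressing human Npr1 and cGMP GloSensor pGS-40F, loaded 2 h with 2% GloSensor reagent, given compound 30 min at room temperature. Luminescence read before and 20 min after 0.1 nM hNppA.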
Luciferase inh: blocks purified firefly luciferase enzyme activity | AID 1347043 | P08659 | Potency, µM (highest dose often 115 µM), actives largely listed as inhibitors | 2.5% of 76,000 active | purified P. pyralis luciferase, luminescence, biochemical; further: nearly all actives have a fitted effect of over 65% in size
Target sequence (P08659 whole entry, looked up): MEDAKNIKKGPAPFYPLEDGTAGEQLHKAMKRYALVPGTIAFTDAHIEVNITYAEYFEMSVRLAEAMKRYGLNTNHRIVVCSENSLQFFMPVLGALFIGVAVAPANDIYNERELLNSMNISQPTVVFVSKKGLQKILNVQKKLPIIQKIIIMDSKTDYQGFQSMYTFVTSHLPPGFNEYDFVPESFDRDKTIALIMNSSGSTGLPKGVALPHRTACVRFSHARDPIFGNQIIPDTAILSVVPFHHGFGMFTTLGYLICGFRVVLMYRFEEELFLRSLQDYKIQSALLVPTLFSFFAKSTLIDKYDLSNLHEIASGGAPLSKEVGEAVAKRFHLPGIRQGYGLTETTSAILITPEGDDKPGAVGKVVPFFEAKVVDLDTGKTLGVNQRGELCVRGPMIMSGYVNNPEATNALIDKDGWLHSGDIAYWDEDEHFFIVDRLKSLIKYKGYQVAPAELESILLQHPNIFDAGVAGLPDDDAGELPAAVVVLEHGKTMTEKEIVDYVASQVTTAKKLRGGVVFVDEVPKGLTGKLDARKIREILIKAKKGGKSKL
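Luminescence read by CCD imaging after purified firefly luciferase (10nM final) was added to substrate buffer holding 10uM D-luciferin and 10uM ATP, pH 7.5, pre-dosed with compound.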
3T3 cytotox: cytotoxic compounds in NIH 3T3 cells; NIH 3T3 viability, CellTiter-Glo ATP luminescence, 48-72 h; Potency, µM (highest dose often 96.7 µM), without a hit: at the top dose activity change, negative = cytotoxicity, usual class: inhibitors; 4.3% of 94,000 active; further: nearly all actives have a fitted effect of over 55% in size
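Luminescent ATP readout (CellTiter-Glo, 10 min RT) after 48 or 72 hr compound exposure of NIH 3T3 cells seeded at 400 cells/well in 1536-well format; quantitative HTS.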
GPT2 inhibitor: GPT2 alanine aminotransferase inhibition | Q8TD30 | Recombinant GPT2, coupled pyruvate oxidase/HRP Amplex Red fluorescence | Potency, µM (doses to about 57.7 µM), for inactives: top-dose activity change, negative = inhibition, usual class: inhibitors | 0.25% of 100,000 active | AID 1671188; further: nearly all actives have a fitted effect of over 60% in size
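GPT2 10ng/uL, a-KG 250uM, L-Ala 2mM, HEPES pH7.5 + 0.0001% Tween; 30 min RT. Then Amplex mix (PO/HRP/ThPP), 30 min RT dark, fluorescence. AOA 50uM used as positive control.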
Active calls of the source: *; [ ] = another dose, or the depositor's remark. An excerpt weighted towards active compounds, which were near 10% of everything screened. Unless noted, the call rests on the fitted dose curve; in most records, active means well fitted curve in the direction sought with a large enough effect; inconclusive means small, poorly fitted or top-dose-only effect, or another doubt; inactive means no such curve, though single readings can be large; an effect the other way counts as inactive or inconclusive. On the % scale 0 is the no-effect control and ±100 the full control effect; potency means the concentration at half of the fitted maximal effect.

O=C(NCc1ccccc1)C1(Oc2ccc(Cl)cc2)CCNCC1 was read as HEK cytotox inconclusive, hNpr1 antagonist -13%, Luciferase inh inactive, 3T3 cytotox inconclusive and GPT2 inhibitor 3%.
For COc1ccccc1OCCNC(=O)c1ccc2c(c1)C(O)CCCCCN2C (centres undefined) the results were HEK cytotox inconclusive, hNpr1 antagonist -13%, Luciferase inh inactive, 3T3 cytotox inconclusive and GPT2 inhibitor -16%.
CN(C)c1cccc(C(=O)N2CCCN(c3cc(-c4ccc(F)cc4)[nH]n3)CC2)c1 was read as HEK cytotox inconclusive, hNpr1 antagonist -21%, Luciferase inh 22µM*, 3T3 cytotox 3% and GPT2 inhibitor 2%.
COc1cc(F)ccc1-c1cc(C(=O)NCCc2cnc[nH]2)c2c(c1)N(C)CCO2 was read as HEK cytotox inconclusive, hNpr1 antagonist 3%[70.6 µM], Luciferase inh inactive, 3T3 cytotox 100µM* and GPT2 inhibitor -1%[88.5 µM].
Cc1ccc(OCCC2CCN(C(=O)Cc3c[nH]c4ccccc34)C2)cc1 (centres undefined) was read as HEK cytotox 35µM*, hNpr1 antagonist inconclusive, Luciferase inh inactive, 3T3 cytotox inconclusive and GPT2 inhibitor -3%.
`CN(Cc1ccc(-n2cccn2)cc1)Cc1nc(Cc2cccc(F)c2)no1` gave HEK cytotox inconclusive, hNpr1 antagonist 2%, Luciferase inh inactive, 3T3 cytotox -20% and GPT2 inhibitor inactive.
CNC(=O)c1cc(Br)cn2ccnc12 was read as HEK cytotox 0%[172 µM], hNpr1 antagonist 8%[70.6 µM], Luciferase inh inactive, 3T3 cytotox -8%[138 µM] and GPT2 inhibitor -8%[88.5 µM].
O=C1CC(c2ccccc2)N(C(=O)CNC(=O)c2cccs2)CCCCCCN1 (centres undefined) was read as HEK cytotox -7%, hNpr1 antagonist 4%, Luciferase inh inactive, 3T3 cytotox inactive and GPT2 inhibitor -10%.
`C[C@@]12CO[C@@H](CNC(=O)C3CCCC3)O[C@@H]1CC[C@]1(C)[C@@H]2CC[C@@H](O)[C@H]1CC(=O)NCc1ccccc1` gave HEK cytotox -24%, hNpr1 antagonist -3%, Luciferase inh inactive, 3T3 cytotox -18% and GPT2 inhibitor -10%.
For COc1ccc(CNC(=O)[C@@H]2Cc3cn(Cc4cccnc4)c4cccc(c34)[C@H](CC(C)C)N2)cc1 the results were HEK cytotox 35µM*, hNpr1 antagonist -12%, Luciferase inh inactive, 3T3 cytotox inconclusive and GPT2 inhibitor -41%.
`COC1CCC12CCN(Cc1ccc(F)c(F)c1)CC2` (centres undefined) gave HEK cytotox inconclusive, hNpr1 antagonist 7%, Luciferase inh inactive, 3T3 cytotox -5% and GPT2 inhibitor -2%.
CN(Cc1ccc(-c2ccccc2)cc1)S(C)(=O)=O was read as HEK cytotox inconclusive, hNpr1 antagonist 1%[70.6 µM], Luciferase inh 14µM*, 3T3 cytotox inconclusive and GPT2 inhibitor 1%[88.5 µM].
Screening CCOc1cccc(NC(=O)c2cc(-c3ccc(C(F)(F)F)cc3)nc3c2cnn3C)c1 returned HEK cytotox -23% and 3T3 cytotox inconclusive.
Screening O=C(NCc1ccc(Cl)cc1)c1cn2cc(-c3ccc(F)cc3)sc2n1 returned HEK cytotox 28µM*, 3T3 cytotox inconclusive and GPT2 inhibitor inactive.
Cc1cccc(-c2cccc(CN3CCCC(C(=O)NCCCc4ccccc4)C3)c2)c1 (centres undefined) was read as HEK cytotox 45µM*, 3T3 cytotox 40µM* and GPT2 inhibitor -2%.
`C#CCNC(=O)c1cc(-c2ccc(OC)cc2)nc2c1cnn2C` gave HEK cytotox inconclusive and 3T3 cytotox 50µM*.
`C=CCNC(=O)[C@@H]1Cc2cn(CC=C)c3cccc(c23)[C@H](CC(C)C)N1` gave HEK cytotox inconclusive, hNpr1 antagonist -2%[70.6 µM], Luciferase inh inactive, 3T3 cytotox inconclusive and GPT2 inhibitor 2%[88.5 µM].
Screening c1ccc2sc([C@H]3CCN(CC4CCCCC4)C3)nc2c1 returned HEK cytotox inconclusive, hNpr1 antagonist -5%[70.6 µM], Luciferase inh inactive, 3T3 cytotox inconclusive and GPT2 inhibitor inactive.
`COc1ccc(-c2cc(N3CCN(C(=O)c4ccc(C)cc4C)CC3)n[nH]2)cc1` gave HEK cytotox 40µM*, hNpr1 antagonist inconclusive, Luciferase inh inactive, 3T3 cytotox inconclusive and GPT2 inhibitor 5%.
`Cc1c(O)cccc1C(=O)N1CCCN(Cc2ccc(F)cc2)C(C(C)C)C1` (centres undefined) gave HEK cytotox 45µM*, hNpr1 antagonist -3%, Luciferase inh inactive, 3T3 cytotox inconclusive and GPT2 inhibitor -18%.
Screening Cc1ccc([S+](=O)([O-])NC2CCN(c3nccc(Nc4ccccc4F)n3)CC2)cc1 returned HEK cytotox 28µM*, 3T3 cytotox 40µM* and GPT2 inhibitor -12%.
For O=C(c1nnc(COc2ccc(F)cc2)n1-c1ccccc1)N1CCC[C@@H]1C(c1ccccc1)c1ccccc1 the results were HEK cytotox inconclusive, hNpr1 antagonist -8%, Luciferase inh inactive, 3T3 cytotox 6.3µM* and GPT2 inhibitor 2%.
For COc1ccc(CNC(=O)C[C@@H]2CCNC[C@@H]2Cc2cc(-c3ccc(C(C)(C)C)cc3)on2)cc1 the results were HEK cytotox inconclusive, hNpr1 antagonist 2%, Luciferase inh inactive, 3T3 cytotox 25µM* and GPT2 inhibitor -6%.
`Cc1ccncc1-c1c(C)nn2c1N(Cc1ccc(C(=O)O)cc1)CCC2` gave HEK cytotox inconclusive, hNpr1 antagonist -12%[70.6 µM], Luciferase inh inactive, 3T3 cytotox inconclusive and GPT2 inhibitor inactive.
For O=C(C[C@@H]1CCNC[C@@H]1Cc1cc(COc2ccccc2)on1)NCc1cccs1 the results were HEK cytotox inconclusive, hNpr1 antagonist -13%[70.6 µM], Luciferase inh inactive, 3T3 cytotox inconclusive and GPT2 inhibitor -5%[88.5 µM].
`CN1Cc2ccc(Nc3ccccc3)nc2C(C)(C(=O)NCc2cccs2)C1` (centres undefined) gave HEK cytotox 71µM*, hNpr1 antagonist -20%[70.6 µM], Luciferase inh inactive, 3T3 cytotox inconclusive and GPT2 inhibitor inconclusive.
For CCCNC(=O)C1CCc2sc(C(=O)N(C)C)cc2C1 (centres undefined) the results were HEK cytotox 0%, hNpr1 antagonist -3%, Luciferase inh inactive, 3T3 cytotox -3% and GPT2 inhibitor -2%.
For COCCOCc1ccc(CC2CCN(C(=O)c3ccc(OC)cc3OC)CC2)cc1 the results were HEK cytotox 32µM*, 3T3 cytotox inconclusive and GPT2 inhibitor -4%.
Cc1ccc(C(=O)N2CCC(c3n[nH]c(=O)n3-c3ccc(C)cc3)CC2)cc1 was read as HEK cytotox 9%, hNpr1 antagonist -20%, Luciferase inh inactive, 3T3 cytotox inconclusive and GPT2 inhibitor inactive.
